# Measurements from PubChem BioAssay AID1851 (National Center for Advancing Translational Sciences (NCATS), 2009).
# The campaign covered roughly 16,000 compounds. About 5,700 (36%) were called active. About 24% were inconclusive and are not listed. The list shows a part of the results. Values without a mark were called inactive. Calls come from the whole dose curve; as a rule, active = well fitted curve in the direction sought with a large enough effect; inconclusive = small, poorly fitted or top-dose-only effect, or effect the other way; inactive = no such curve, though single readings can be large or run the other way.
# Molecular target: Cytochrome P450 1A2 (Homo sapiens) (UniProt P05177)
# Sequence (P05177 whole entry, looked up): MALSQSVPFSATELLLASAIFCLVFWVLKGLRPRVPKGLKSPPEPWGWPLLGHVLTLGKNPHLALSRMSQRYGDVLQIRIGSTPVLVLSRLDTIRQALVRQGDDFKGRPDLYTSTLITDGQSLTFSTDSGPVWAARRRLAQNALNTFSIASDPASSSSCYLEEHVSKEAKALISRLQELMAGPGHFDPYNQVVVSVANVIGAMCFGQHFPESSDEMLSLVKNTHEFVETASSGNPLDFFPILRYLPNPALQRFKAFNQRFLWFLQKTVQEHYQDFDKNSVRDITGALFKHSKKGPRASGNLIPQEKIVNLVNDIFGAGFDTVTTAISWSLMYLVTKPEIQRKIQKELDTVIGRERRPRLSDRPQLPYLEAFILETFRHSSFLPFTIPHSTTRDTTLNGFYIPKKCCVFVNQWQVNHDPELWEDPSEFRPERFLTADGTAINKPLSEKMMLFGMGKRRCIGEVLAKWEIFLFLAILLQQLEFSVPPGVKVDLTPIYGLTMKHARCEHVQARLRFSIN
# Experiment: Cytochrome panel assay with activity outcomes
# Settings: recombinant CYP, pro-luciferin dealkylation, luminescence, p450-cyp1a2; series mostly up to 57.1 µM
# % is set by controls: 0 for no effect and ±100 for the full control effect.
SMILES,AC50,"activity, negative = inhibition"
COc1ccccc1CNC(=O)C1CCN(S(=O)(=O)N2CC(C)CC(C)C2)CC1 (stereo not drawn),inactive,–
COc1ccc2[nH]cc(CCNc3ncncc3-c3ccccc3CN(C)C)c2c1,20 µM (active),–
NC[C@H]1O[C@H](n2cnc3c(N)ncnc32)C[C@@H]1O,–,-9.51% [at 11.4 µM]
Cc1ccc(S(=O)(=O)N(Cc2ccccc2)c2ccccc2C(=O)NCc2ccco2)cc1,inactive,–
Fc1ccc([C@H]2CCNC[C@H]2COc2ccc3c(c2)OCO3)cc1,3.16 µM (active),–
Nc1ncnc2c1ncn2[C@@H]1O[C@@H](C(=O)NC2CC2)[C@H](O)[C@@H]1O,inactive,–
O=C1OCCC1Sc1nnc(-c2ccc(O)cc2)o1 (stereo not drawn),2.24 µM (active),–
C[C@@](N)(C(=O)O)c1ccc(C(=O)O)cc1,inactive,–
O=C1C2CCCN2C(c2ccc(F)cc2)N1c1nccs1 (stereo not drawn),3.16 µM (active),–
COc1cc(CNCc2cccs2)ccc1OCC(=O)NC(C)(C)C,3.16 µM (active),–
CCNC(=S)NNC(=O)c1cc(C2CC2)nc2ccccc12,8.91 µM (active),–
COc1ccc(C(=O)N2CCC3(CC2)CN(Cc2ccc(C#N)cc2)C3)cc1,inactive,–
O=C(/C=C/c1cccc([N+](=O)[O-])c1)NCCN1CCOCC1,inactive,–
C[C@H](NC(=O)c1ccc(Cl)c(Cl)c1)c1ccc(-c2ccccc2)cc1,0.631 µM (active),–
CCCn1c(-c2ccccc2)nc2c(=O)n(C)c(=O)[nH]c21,inactive,–
O=C(NC(=S)Nc1ccc(C(=O)N2CCOCC2)cc1)c1ccc([N+](=O)[O-])cc1,inactive,–
COc1cc(/C=N/NC(=O)c2ccncc2)ccc1OC(=O)c1ccc([N+](=O)[O-])cc1,inactive,–
COc1ccc(Oc2c(C=O)c3ccccc3n2C)cc1,14.1 µM (active),–
CCc1cc2c(nc1CC)CCN(CC/C(C)=N/O[C@@H](C)CN1CCCc3nc(C)c(C)cc31)C2,–,5.54% [at 11.4 µM]
Cc1cn(CC[C@H](N)C(=O)O)c(=O)[nH]c1=O,–,-9.38% [at 11.4 µM]
C=C/C(C)=C/[C@]1(C)SC(=O)C(C)=C1O,inactive,–
CCn1ccc(C(=O)Oc2ccc(Cl)cc2)n1,14.1 µM (active),–
O=C(O)c1cccnc1,inactive,–
COCC(=O)N1CCC2(CC1)CCN(C(c1ccccc1)c1ccccc1)CC2,inactive,–

SMILES,AC50,"activity, negative = inhibition"
COc1ccccc1C/C(N)=N/OC(=O)c1ccc(C)c([N+](=O)[O-])c1,14.1 µM (active),–
Cc1ccc(S(=O)(=O)N(CC(=O)NCCC2=CCCCC2)Cc2ccccc2F)cc1,inactive,–
COc1cccc(N(CC(=O)Nc2cccc(C(C)=O)c2)S(C)(=O)=O)c1,inactive,–
CCCN[C@@H](C)C(=O)Nc1ccccc1C,inactive,–
COC(=O)CSC1=C(C#N)C(c2cccc(F)c2)CC(=O)N1 (stereo not drawn),inactive,–
CCOC(=O)c1c(NC(=S)Nc2ccccc2)sc2c1CCN(CCc1ccccc1)C2,15.8 µM (active),–
C[C@@H](CSC(=N)N)C(N)=O,–,-6.57% [at 2.29 µM]
c1ccc2c(c1)ncn2-c1ccc(-c2ccnc(-c3ccncc3)n2)cc1,0.316 µM (active),–
CCOC(=O)C1(C(=O)O)NC(=O)CC1c1ccccc1 (stereo not drawn),inactive,–
CC(C)NC(=O)CC(=O)N/N=C/c1ccc(F)cc1,15.8 µM (active),–
Cc1cc(C)c(C)c(S(=O)(=O)ON2C(=O)c3ccccc3C2=O)c1C,28.2 µM (active),–
COc1ccc(O[C@H]2C=C[C@@H](c3ccccc3)O[C@H]2COC(=O)CC/C(C)=N\O[C@@H](C)c2cc(-c3c(C)cc(C)cc3C)no2)cc1,–,-2.73% [at 11.4 µM]
c1ccc(CCc2nc(-c3ccccc3)no2)cc1,2.82 µM (active),–
Cc1ccc(-c2csc(N3CCC(NS(=O)(=O)c4ccc5c(c4)OCCO5)CC3)n2)cc1,5.01 µM (active),–
O=C1[C@H]2[C@H]3[C@H](O)[C@H](O)C/C(=N/OCc4ccccc4)[C@H]3CC[C@@H]2C(=O)N1Cc1ccc2c(c1)OCO2,–,-4.06% [at 11.4 µM]
N=C(N)CCNC(=O)[C@@H]1CCC(N)=N1,–,-3.4% [at 2.29 µM]
Cc1sc2nc(SCC(=O)C(C)(C)C)n(Cc3ccco3)c(=O)c2c1C,0.891 µM (active),–
Cc1c(NC(=S)N/N=C/c2ccc(O)cc2)c(=O)n(-c2ccccc2)n1C,inactive,–
C(=N\n1cnnc1)/c1cccn1-c1ccccc1,8.91 µM (active),–
COC(=O)N1CCC2(CC1)CCN(c1ncccn1)CC2,inactive,–
Nc1nc(N)c2nn(-c3ccc(C(=O)O)cc3)nc2n1,–,-13.4% [at 2.29 µM]
COc1cc(OC)c(C(=O)CCCCN2CCC3(CC2)NC(=O)NC3=O)cc1NS(=O)(=O)c1ccc(C(F)(F)F)cc1,inactive,–
c1cn(-c2ncnc3ccc(-c4ccoc4)cc23)cn1,1.26 µM (active),–
CC(=O)Nc1ccc(S(=O)(=O)N2CCC(N(C)CCC(C)C)CC2)cc1,inactive,–

SMILES,AC50,"activity, negative = inhibition"
CCCC(=O)Nc1c(C)n[nH]c1C,inactive,–
Cc1noc(C)c1-c1cc(N(C)Cc2ccco2)ncn1,3.16 µM (active),–
O=C(c1ccccc1)c1nn(-c2ccccc2)c(=O)cc1C(F)(F)F,0.501 µM (active),–
CN(C)CCn1nnnc1SCC1=C(C(=O)O)N2C(=O)[C@@H](NC(=O)Cc3csc(N)n3)[C@@H]2SC1,–,-6.52% [at 25.6 µM]
NC(N)=Nc1ccc(Cl)cc1,inactive,–
CCOC(=O)C1CCCN(C(=O)CCn2nc(-c3ccccc3)ccc2=O)C1 (stereo not drawn),inactive,–
C=CCNC(=O)c1onc(CSc2ccc(F)cc2)c1C(=O)O,inactive,–
O=C(CSc1nc2ccccc2c(=O)n1CCCC(=O)N1CCCC1)NCc1ccco1,inactive,–
COc1ccc(-n2c(=O)c(-c3cccs3)nc3cnc(Nc4cccc(OC)c4)nc32)cc1,inactive,–
Fc1ccc(C2=Nn3c(Cc4ccccc4F)nnc3SC2)cc1,0.355 µM (active),–
O=C1c2ccccc2NC(c2ccc(F)cc2)N1Cc1ccco1 (stereo not drawn),25.1 µM (active),–
N=c1sc2ccccc2n1CCS (tested in a mixture with another compound),1 µM (active),–
FC(F)(F)c1nnc(-c2ccccc2)nc1Sc1ccccc1,1.41 µM (active),–
O=[N+]([O-])c1cc(Cc2cc([N+](=O)[O-])c3cccnc3c2O)c(O)c2ncccc12,–,-31.1% [at 2.29 µM]
Cc1ccc(S(=O)(=O)Oc2ccc(C3C4=C(CCCC4=O)OC4=C3C(=O)CCC4)cc2)cc1,inactive,–
O=[N+]([O-])c1ccc(N2CCCC2)cc1NCc1ccccc1,0.794 µM (active),–
FC(F)(F)c1ccccc1-c1ccc2ncnc(NC3CC3)c2c1,0.316 µM (active),–
CCCCNC(=O)C1CCN(Cc2ccccn2)CC1,inactive,–
CN(C)CCCn1cnc2cc(Cl)c(Cl)cc21,–,-19.9% [at 2.29 µM]
CCOc1ccc(N(CC(=O)NCc2ccc(OC)cc2)S(=O)(=O)c2c(C)noc2C)cc1,inactive,–
Oc1cc2c(cc1O)CN(C(=S)NCCc1ccc(Cl)cc1)CCC2,20 µM (active),–
COc1ccc(OC(=O)c2ccncc2)cc1,6.31 µM (active),–
Cn1c(CN2CCCCC2)nc2cc(NC(=O)c3ccc(Cl)cc3)ccc21,inactive,–
N#Cc1cccc(NC(=O)N2CC[C@@]3(CCCN(C(=O)c4ccncc4)C3)C2)c1,inactive,–

SMILES,AC50,"activity, negative = inhibition"
CC(C)NC(=O)N1CC2(CCN(C(=O)c3ccco3)CC2)C1,inactive,–
CCn1c(SCc2cccc(C)c2)nnc1-c1ccccc1,3.55 µM (active),–
COc1cc2ccccc2cc1C(=O)Nc1ccc(S(=O)(=O)Nc2cc(C)on2)cc1,25.1 µM (active),–
CC(C)NC(=O)/C(=N\O)c1ccccc1,inactive,–
c1ccc(C2OCC3(CO2)COC(c2ccccc2)OC3)cc1 (stereo not drawn),inactive,–
CN1CCCN(C)C1c1cc([N+](=O)[O-])ccc1O,–,-14.3% [at 11.4 µM]
CSc1nc2ccccc2cc1/C=C(\C#N)c1cccc(Cl)c1,2 µM (active),–
Cc1cccc(C)c1NC(=O)C(NC=O)c1ccccc1Cl (stereo not drawn),inactive,–
O=C(c1ccncc1)N1CCC2(CC1)CN(Cc1cc(C(F)(F)F)cc(C(F)(F)F)c1)C2,inactive,–
N=c1ccn2c(n1)O[C@H]1[C@@H](OP(=O)(O)O)[C@H](CO)O[C@H]12,–,-3.14% [at 2.29 µM]
CN(C)C(=O)c1ccc(-c2nc(NCc3cccs3)c3ccccc3n2)cc1,12.6 µM (active),–
CCNc1ncc2nc(-c3cc(F)cc(F)c3)c(=O)n(C)c2n1,2 µM (active),–
C=CC(C)(C)c1[nH]c2ccccc2c1C1=C(O)C(=O)C(c2c[nH]c3c(CC=C(C)C)cccc23)=C(O)C1=O,25.1 µM (active),–
N#Cc1cccc(-c2nccc(-n3ccnc3)n2)c1,0.2 µM (active),–
CC1=NN(c2ccccc2)C(=O)/C1=C\c1c(C)[nH]n(-c2ccccc2)c1=O,inactive,–
Cn1c(=O)c(-c2ccccc2)nc2cnc(N3CCNCC3)nc21,12.6 µM (active),–
O=C(N/N=C/c1ccco1)c1ccccn1,6.31 µM (active),–
CCCC[C@@H]1C[C@H]1C(NC(=O)c1ccccc1)c1ccc(Cl)cc1 (stereo partly drawn),1 µM (active),–
CC(C)N=c1scc(-c2ccco2)n1/N=C/c1ccc(O)c(O)c1,15.8 µM (active),–
CCCCN1CCC(COC(=O)c2cc(Cl)c(N)c3c2OCCO3)CC1,12.6 µM (active),–
O=C(Nc1cccnc1)C1COc2ccccc2O1 (stereo not drawn),11.2 µM (active),–
